p53ts 39C kill = p53ts cell cytotoxicity, nonpermissive temperature; H1299-p53A138V viability at 39C, ATP luminescence, 24 h; Potency, µM (top dose mostly 46.1 µM), for the others: top-dose activity change, negative = cell killing, usual class: cytotoxic; hit rate 1.5% among 130,000; AID 902; note: nearly all actives have a fitted effect of over 55% in size
HPGD block = HPGD (human) dehydrogenase inhibition; P15428; purified HPGD, NADH fluorescence kinetic, PGE2 substrate; Potency, µM, inactives show top-dose activity change, negative = inhibition, hits mostly inhibitors; hit rate 4.3% among 150,000; AID 894; active = well fitted inhibition curve with a large enough effect, not every such curve was filed as active; inconclusive = small, poorly fitted or top-dose-only effect, or another doubt; inactive = no such curve, though single readings can be large or run the other way
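20 nM HPGD preincubated 15 min at room temperature with compound in 50 mM Tris-HCl pH 8, 0.01% Tween 20. Started with 1 mM NAD+ and 30 uM prostaglandin E2; NADH fluorescence (360/450 nm) read 5 times over 30-s intervals, last minus first.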
p53ts 32C tox = kills p53ts cells at the permissive temperature. H1299-p53A138V at 32C, ATP luminescence viability, 24 h. Potency, µM (top dose mostly 46.1 µM), inactives show top-dose activity change, negative = cytotoxicity, hits mostly cytotoxic. hit rate 0.93% among 130,000;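 note: 0% = DMSO and -100% = full killing by reference compound; nearly all actives have a fitted effect of over 55% in size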
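H1299-p53 A138V cells (temperature-sensitive p53) exposed 24 h to up to 46 uM compound at 32C, where p53 is wild-type in conformation. Viability read as ATP luminescence and normalised to DMSO and 100 uM tamoxifen. AC50 fitted with the Hill equation.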
12-hLO inh = inhibitors of human 12-lipoxygenase (ALOX12). Potency, µM (doses to about 57.1 µM), inactives show at the highest dose activity change, negative = inhibition, actives largely listed as inhibitors. AID 1452. P18054. purified 12-hLO, xylenol orange hydroperoxide absorbance. hit rate 0.12% among 150,000; note: nearly all actives have a fitted effect of over 55% in size
Target sequence (P18054 whole entry, looked up): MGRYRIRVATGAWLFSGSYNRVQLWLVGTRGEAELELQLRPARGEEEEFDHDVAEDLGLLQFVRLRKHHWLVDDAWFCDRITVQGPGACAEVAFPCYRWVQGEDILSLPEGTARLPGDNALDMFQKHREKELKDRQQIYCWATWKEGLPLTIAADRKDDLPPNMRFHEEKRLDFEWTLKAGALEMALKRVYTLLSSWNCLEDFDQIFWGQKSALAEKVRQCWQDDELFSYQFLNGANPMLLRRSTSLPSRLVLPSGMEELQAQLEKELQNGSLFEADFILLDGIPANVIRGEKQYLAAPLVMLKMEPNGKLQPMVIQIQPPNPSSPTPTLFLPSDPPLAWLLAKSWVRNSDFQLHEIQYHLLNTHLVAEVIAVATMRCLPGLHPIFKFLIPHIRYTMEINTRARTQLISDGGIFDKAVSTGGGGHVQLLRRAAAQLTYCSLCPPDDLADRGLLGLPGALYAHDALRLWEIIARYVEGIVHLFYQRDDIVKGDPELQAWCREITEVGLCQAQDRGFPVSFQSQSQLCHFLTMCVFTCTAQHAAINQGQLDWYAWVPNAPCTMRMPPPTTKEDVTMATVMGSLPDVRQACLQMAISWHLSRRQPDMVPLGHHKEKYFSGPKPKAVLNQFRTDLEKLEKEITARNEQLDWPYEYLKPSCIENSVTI
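Purified human 12hLO (150 nM final) was preincubated with compounds for 15 min at room temperature in 25 mM Hepes pH 7.0, 0.01% Triton X-100, then reacted with 40 uM arachidonic acid for 30 min. Hydroperoxide was detected with ferrous iron/xylenol orange.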
An asterisk follows results filed as active; u = inconclusive; x = not tested or not shown; [ ] = dose if it differs, or a comment. This is a sample that favours compounds with a hit; in the whole collection about 4.4% have one here. Unless noted, calls come from the whole dose curve; as a rule, active = well fitted curve in the direction sought with a large enough effect; inconclusive = small, poorly fitted or top-dose-only effect, or another doubt; inactive = no such curve, though single readings can be large; an effect the other way counts as inactive or inconclusive. Unless noted, % is set by controls: 0 for no effect and ±100 for the full control effect; potency is the fitted concentration of half-maximal effect.

SMILES	p53ts 39C kill	HPGD block	p53ts 32C tox	12-hLO inh
Cc1cc(O)c(C(C[N+](=O)[O-])c2ccc(Cl)cc2)c(=O)o1 (stereo unspecified)	x	-11.2%	x	-7.0%
COc1ccc(-c2nc3cnc(N4CCOCC4)nc3n(C)c2=O)cc1	14.1%	x	10.2%	x
COc1ccc(S(=O)(=O)N(CC(=O)Nc2cc(Cl)ccc2C)Cc2ccccc2)cc1OC	2.8%	x	15.6%	x
CSc1nc(N)nc(SCCS(=O)(=O)c2ccc(Cl)cc2)c1C#N	-3.0%	-28.6%	-3.5%	-11.5%
Cc1ccc2nc(-c3ccc(N4CCOCC4)cc3)c(Nc3ccccc3C)n2c1	u	x	12.6µM*	x
COc1ccc(-n2c(SCC#N)nnc2-c2ccc(NS(=O)(=O)c3ccc(C)cc3)cc2)cc1	-13.4%	14.1µM*	5.3%	-23.8%
OC(c1ccccc1)c1cccnc1 (stereo unspecified)	x	-26.6%	x	15.3%
Cc1ccc(NC(=O)c2ccc(-c3nn(C)c(=O)c4ccccc34)cc2)c(C)c1	x	12.6µM*	x	-2.4%
Cc1ccc(C(=O)Nc2ccc3c(c2)CCC3)o1	u	22.4µM*	12.6µM*	-7.7%
CC(=O)Nc1ccc(S(=O)(=O)Oc2ccc(C(=S)N3CCC(O)CC3)cc2)cc1	x	31.6µM*	x	-3.2%
Cc1ccc(-c2cc(C(=O)O)c3cc(Br)ccc3n2)o1	x	u	x	-0.8%
Cc1nc(CC(=O)Nc2ccc(C(N)=O)cc2)cs1	17.3%	x	5.3%	x
Cc1ccc2nc(-c3ccc(N)cc3)sc2c1S(=O)(=O)O	15.8µM*	u	-8.4%[1.84 µM]	-1.1%
Cc1ccc(S(=O)(=O)N2CCN(CC(=O)NC3CCCc4ccccc43)CC2)cc1C (stereo unspecified)	x	-10.4%	x	-11.2%
O=C1c2[nH]nc(-c3ccccc3O)c2C(c2cccc(OCc3ccccc3)c2)N1CCCO (stereo unspecified)	u	x	21.1%	x
Cc1ccccc1OCC(=O)Nc1ccc(Cc2ccncc2)cc1	x	17.8µM*	x	0.8%
O=c1c(-c2cc(F)cc(F)c2)nc2cnc(N3CCOCC3)nc2n1C1CC1	5.5%	u	1.7%	-3.6%
O=C(COc1ccccc1Br)NCc1ccco1	4.9%	25.1µM*	14.2%	0.8%
Cc1cc(C(=O)NCc2ccco2)cs1	0.7%	15.8µM*	-5.4%	4.5%
CN1CCN(C(=O)c2ccc3ccccc3c2)CC1	-4.8%	15.8µM*	-21.6%	-2.0%
Cc1cc(-c2n[nH]c(=S)n2/N=C/C(Cl)=C/c2ccccc2)n[nH]1	x	6.31µM*	x	-3.5%
COc1ccc(C2CC(=O)N3CN(c4ccccc4F)CSC3=C2C#N)cc1OC (stereo unspecified)	-2.2%	u	-1.2%	-19.2%
Cc1ccc(NC(=O)CSc2nncn3c2cc2sccc23)cc1F	-59.1%	x	-28.0%	x
COc1cc(Cl)c(C)cc1NC(=O)c1cnc2c(-c3cccc(C)c3)c(C)nn2c1C	-6.2%	x	12.4%	x
CC1=C(C(=O)Nc2ccc(C)cc2C)C(c2cc(Br)ccc2F)n2ncc(C(=O)Nc3ccc(C)cc3)c2N1 (stereo unspecified)	12.6µM*	x	u	x
SMILES	p53ts 39C kill	HPGD block	p53ts 32C tox	12-hLO inh
CCCCNc1nc(Oc2ccc(OCC)nn2)nc(N2CCOCC2)n1	-26.3%	x	3.6%	x
CSc1ccc(CCNC(=O)c2ccc3c(c2)nc2n3CCCCC2)cc1	-11.8%	x	-8.9%	x
BrC(/C=N/Nc1nc(N2CCOCC2)nc(N2CCOCC2)n1)=C/c1ccccc1	x	15.8µM*	x	2.4%
Cc1ccsc1/C=C1/SC(N2CC(C)OC(C)C2)=NC1=O (stereo unspecified)	x	31.6µM*	x	2.2%
N#Cc1cccc(-c2nc(N3CCNCC3)c3ccccc3n2)c1	u	-11.6%	-12.4%	2.8%
COc1ccc(C(=O)Nc2cc(OC)cc(OC)c2)cc1	u	-4.1%	12.6µM*	-3.2%
O=C(O)c1ccc(N2C(=O)CC(Cc3ccccc3)C2=O)cc1 (stereo unspecified)	-3.4%	x	-12.8%	3.1%
O=C(NCc1cccs1)c1ccncc1	-6.9%	1.1%	-8.5%	-1.8%
C/C(CCN1CCCc2nc(C)c(C)cc21)=N\OC[C@@H](O)COCc1ccco1	5.7%[9.22 µM]	x	-3.5%[9.22 µM]	x
C=CCSc1nnc(-c2ccc(Cl)cc2Cl)o1	-24.2%	11.2µM*	u	-13.0%
COC(=O)Cn1c(CN2CCc3ccccc3C2)nc2c1c(=O)n(C)c(=O)n2C	u	-7.0%	5.01µM*	-3.2%
COc1cccc(Cn2c(=O)c(-c3ccccc3)nc3cnc(N4CCNCC4)nc32)c1	-19.2%	x	-4.4%	x
COc1cccc(-c2cc(C(=O)Nc3cc(Cl)ccc3O)on2)c1	-15.1%	x	-1.1%	x
CCOc1ccc(-c2cc3c(=O)n(Cc4nc(-c5ccc(OCC)c(OC)c5)oc4C)ccn3n2)cc1Cl	7.6%	x	2.3%	x
COc1cccc(-c2cc(C(=O)O)no2)c1	x	5.62µM*	x	-1.0%
Cc1ccc2cc(CN(CC3CCCO3)C(=O)c3ccco3)c(=O)[nH]c2c1C (stereo unspecified)	6.2%	x	1.0%	x
COc1ccc(CNc2ccc(-c3ccccc3OC)nn2)cc1	x	15.8µM*	x	3.0%
Cc1ccc(Cl)cc1-n1ncc2c(N3CCN(Cc4ccccc4)CC3)ncnc21	20µM*	x	15.8µM*	x
O=C1C[C@H]2OCC=C3CN4CC[C@@]5(C(=O)O)[C@H](N1)[C@H]2[C@H]3C[C@H]45	4.0%[9.22 µM]	x	3.2%[9.22 µM]	-0.3%[11.4 µM]
CCCCN(CC)C(=O)c1cccc(Cl)c1	6.5%	u	12.0%	0.4%
CSc1ccccc1C(=O)NCC1CCCO1 (stereo unspecified)	x	15.8µM*	x	-2.0%
Cc1cc(C)n(C(C[N+](=O)[O-])c2ccc(Cl)cc2)n1 (stereo unspecified)	x	7.94µM*	x	-9.7%
COCc1cc(=O)n2c(-c3ccc(C)cc3)n[nH]c2n1	10µM*	-19.1%	10µM*	0.6%
COc1ccc(NC(=O)c2ccc3c(c2)OCO3)cc1Cl	12.6µM*	-11.9%	5.01µM*	-5.2%
O=C(NC1CCCCC1)c1cc2nc3c(c(C(F)(F)F)n2n1)CCCC3	-9.5%	28.2µM*	-12.3%	4.6%
N#CCCn1c(=S)[nH]c2ccccc21	x	14.1µM*	x	-5.0%
